Screening results deposited in PubChem by National Center for Advancing Translational Sciences (NCATS).
Rango-impB inh: Rango-importin beta binding inhibition. Potency, µM (series often up to 92.2 µM), without a hit: top-dose inhibition of complex formation. AID 540263. Rango CFP/YFP FRET sensor + importin beta, 45 min. hit rate 0.031% among 340,000;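 note: potency is the fitted concentration of half-maximal effect; 0% = DMSO wells and 100% = buffer wells lacking importin beta; nearly all actives have a fitted effect of over 15% in size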
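FRET biosensor (snurportin 1 IBB flanked by EYFP and cerulean), 50 nM, with compound 5 min, then 0.125 microM importin beta in PBS, 1 mM DTT, 0.02% Tween-20, 0.1% BSA. CFP/YFP ratio read after 45 min at room temperature; pre-read flags interference.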
KCNH2 3.1 block: KCNH2 3.1 (human) potassium channel inhibition; U2OS KCNH2 3.1, thallium flux FluxOr; hits give low values; activity change, % (tested at about 1.8 µM); hit rate 0.95% among 340,000;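 active = maximum activity change below -70%; inconclusive = maximum activity change from -70% to -50%; inactive = maximum activity change above -50%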;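 note: thallium influx rate constant from kinetic fluorescence after stimulation buffer; % is set by controls: 0 for no effect and ±100 for the full control effect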
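Channel expression came from 3.1 mutant virus (1.77 x 10^8 /mL) applied to suspended U2OS cells for 4 h. Flux was tracked with FluxOr dye plus Red40 quencher, and kinetic rate constants normalized to controls.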
hERG WT inh: inhibitors of human wildtype KCNH2 potassium channel; Q12809; U2OS, BacMam KCNH2, thallium flux FluxOr; hits give low values; activity change, % at 1.84 µM; hit rate 0.37% among 340,000; AID 720551;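 active = maximum activity change below -70%; inconclusive = maximum activity change between -70% and -50%; inactive = maximum activity change above -50%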; note: % is set by controls: 0 for no effect and ±100 for the full control effect
Target sequence (Q12809 whole entry, looked up): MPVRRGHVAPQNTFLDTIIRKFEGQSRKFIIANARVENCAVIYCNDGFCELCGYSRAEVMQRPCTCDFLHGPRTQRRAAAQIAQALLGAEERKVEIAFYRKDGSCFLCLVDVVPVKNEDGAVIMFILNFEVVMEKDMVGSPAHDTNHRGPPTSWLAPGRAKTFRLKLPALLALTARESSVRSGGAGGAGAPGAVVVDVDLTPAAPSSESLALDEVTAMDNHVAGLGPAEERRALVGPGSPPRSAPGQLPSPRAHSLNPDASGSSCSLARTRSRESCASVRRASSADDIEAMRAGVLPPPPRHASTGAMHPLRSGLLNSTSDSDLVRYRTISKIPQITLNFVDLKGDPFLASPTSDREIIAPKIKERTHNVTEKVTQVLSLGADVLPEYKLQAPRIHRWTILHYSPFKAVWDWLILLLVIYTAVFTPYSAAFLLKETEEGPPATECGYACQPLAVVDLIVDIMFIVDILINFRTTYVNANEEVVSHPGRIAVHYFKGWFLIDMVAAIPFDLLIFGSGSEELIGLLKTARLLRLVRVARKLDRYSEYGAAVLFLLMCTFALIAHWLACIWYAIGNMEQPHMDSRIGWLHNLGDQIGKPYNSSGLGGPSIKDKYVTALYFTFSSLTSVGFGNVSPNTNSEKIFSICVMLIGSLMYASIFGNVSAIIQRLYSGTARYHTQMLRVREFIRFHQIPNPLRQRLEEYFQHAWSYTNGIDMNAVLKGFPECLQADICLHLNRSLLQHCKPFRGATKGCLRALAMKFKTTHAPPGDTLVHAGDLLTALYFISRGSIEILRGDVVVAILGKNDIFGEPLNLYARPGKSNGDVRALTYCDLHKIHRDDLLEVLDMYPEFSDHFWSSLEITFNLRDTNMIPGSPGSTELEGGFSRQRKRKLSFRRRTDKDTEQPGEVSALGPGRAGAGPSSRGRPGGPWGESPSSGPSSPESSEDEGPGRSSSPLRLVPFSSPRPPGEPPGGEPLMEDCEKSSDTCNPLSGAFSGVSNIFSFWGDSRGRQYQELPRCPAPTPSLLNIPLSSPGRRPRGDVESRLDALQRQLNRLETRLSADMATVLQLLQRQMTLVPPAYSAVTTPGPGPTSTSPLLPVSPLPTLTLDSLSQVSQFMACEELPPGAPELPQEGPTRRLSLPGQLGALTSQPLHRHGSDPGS
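U2OS cells were transduced with wild-type KCNH2 virus (2.03 x 10^8 / mL) for 4 h at room temperature, then cultured overnight at 37 C. Thallium flux was read with FluxOr dye. Rate constants were normalized to DMSO controls.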
Rango release inh: inhibition of RanGTP-driven Rango-importin beta dissociation. hit rate 0.071% among 340,000. O95149+P62826. Biochemical FRET Rango-importin beta, RanGTP-induced dissociation. Potency, µM (highest dose often 46.1 µM), without a hit: at the highest dose activity change, negative = inhibition; note: potency is the fitted concentration of half-maximal effect; % of control where 0% means no effect; nearly all actives have a fitted effect of over 45% in size
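Compounds preincubate 5 min with complex of recombinant Rango and importin beta in PBS with 1 mM DTT. Ran (0.6 uM) loaded with 2 mM GTP plus 0.2 uM RCC1 starts dissociation; FRET is recorded 45 min later.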
Numbers without * were called inactive; u = inconclusive; x = no result given; ! = a repeat was not active. Sampled rows, rich in hits. Any-hit rate of the full collection: about 1.3%. Unless noted, calls come from the whole dose curve.

SMILES | Rango-impB inh | KCNH2 3.1 block | hERG WT inh | Rango release inh
FC(F)(F)c1cccc(NC(=S)NC2CCCC2)c1 | -4% | -106* | -1 | -8%
Cc1cccc(C)c1-n1nnnc1S(=O)(=O)Cc1ccccc1Cl | 0% | -94* | -8 | 12%
CCN(C(=S)Nc1ccc(OC(F)F)cc1)C1CCCCC1 | -4% | -16 | 1 | -8%
N/C(Cc1ccc([N+](=O)[O-])cc1)=N\OC(=O)c1ccccc1Br | -2% | 7 | 11 | 1%
NC(=S)N/N=C/c1cccc(Br)c1 | 1% | 1 | -11 | -26%
CCN(CC)CCCNC(=O)C1CCC(CNS(=O)(=O)c2c(C)cc(C)cc2C)CC1 (centres undefined) | 1% | -12 | 10 | 33%
CN(C)c1nc(N)c(C#N)c(C#N)c1C#N | u | -10 | -5 | -6%
c1ccc2c(c1)OCCOCCOc1ccccc1OCCOCCO2 | 0% | -79* | 23 | -8%
COc1ccc(CNCC(O)(c2ccccc2)c2ccc(F)cc2)cc1 (centres undefined) | -1% | -75* | 11 | -7%
Cc1ccc(C(=O)NC(=S)N2CCCCCC2)cc1 | -3% | -12 | -9 | -19%
COc1ccc(OC(=O)c2cccc(S(=O)(=O)N3CC(C)OC(C)C3)c2)cc1 (centres undefined) | -2% | -8 | 3 | 23%
CCC(C)(C)C(=O)Nc1cc([N+](=O)[O-])ccc1F | 0% | -176* | -250* | -23%
CCCOc1cccc(-c2nn(-c3ccccc3)cc2/C=C(\C#N)C(=O)NCCCn2ccnc2)c1 | u | 0 | -187* | -11%
O=C(NCCc1ccccc1F)c1cc(COc2ccc(F)cc2F)on1 | x | u | 3 | x
C/C(=N/O)c1ccc2c(c1)OCCOCCOc1cc(/C(C)=N/O)ccc1OCCOCCO2 | u | -74* | -42 | -20%
COc1ccc(NC(=O)CSc2nc(=O)n(CCN3CCOCC3)c3c2CCC3)c(OC)c1 | 0% | -3 | -5 | 9%
CCCCOP(=O)(c1ccc(N(C)C)cc1)C(Nc1ccccc1)c1ccccc1 (centres undefined) | 0% | -95* | -4 | 6%
CC1(C)CC(=O)C=C(c2cccc(OC(=O)c3ccc(-c4ccccc4)cc3)c2)C1=O | x | -156* | -142* | x
O=C(Nn1cnnc1)c1ccc(F)cc1 | -1% | 10 | 5 | 26%
O=C(CC(O)c1ccncc1)c1ccccc1O (centres undefined) | -3% | -19 | -1 | 1%
CCCCn1c(N)c(N(CC(C)C)C(=O)CSc2nn(-c3ccc(F)cc3)c(=S)s2)c(=O)[nH]c1=O | -1% | 13 | -4 | -9%
CCOC(=O)C1CCN(C(=O)C2CCN(c3ncnc4c3nc3n4CCCCC3)CC2)CC1 | -1% | 4 | 8 | -14%
COCCn1c(-c2ccc(F)cc2)nc2oc3cc(OC)ccc3c(=O)c2c1=O | 2% | -91* | -2 | 4%
Cc1cc(C)c(NC(=O)COC(=O)c2nc3nccc(C)n3n2)c(Cl)c1 | 0% | 7 | 2 | 2%
COc1ccc(CCNC(=O)C23CN(Cc4ccccc4)CC2C(c2cccc([N+](=O)[O-])c2)=NO3)cc1 (centres undefined) | 4% | 5 | -9 | 3%
SMILES | Rango-impB inh | KCNH2 3.1 block | hERG WT inh | Rango release inh
COc1ccc(OC)c(S(=O)(=O)NCC(c2ccco2)S(=O)(=O)c2ccccc2)c1 (centres undefined) | 1% | 8 | 4 | 2%
CCOc1ccc(C(=O)Nc2ccc(-c3nc4ccccc4[nH]3)cc2)cc1[N+](=O)[O-] | -3% | -71* | -19 | 0%
O=C(NCCc1ccccc1C(F)(F)F)c1cc(COc2ccccc2)on1 | x | -111* | -18 | x
N=c1c(C(=O)NCc2ccco2)cc2c(=O)n3ccccc3nc2n1Cc1ccc(Cl)cc1 | u | -80* | -44 | u
CC(=O)/C(=N/Nc1ccccc1)Sc1nnc(CCc2ccccc2)n1-c1ccccc1 | 0% | -90* | -6 | 7%
CCN(CC(=O)Nc1ccc(Br)cc1)C(=O)c1nc2nc(C)cc(C)n2n1 | 3% | 4 | 3 | 2%
O=C(c1cccc(N2CCCC2=O)c1)N1CCN(c2cccc(Cl)c2)CC1 | -2% | 1 | 9 | 2%
CCCn1c(N2CCN(C(=O)/C=C/C(=O)O)CC2)nc2ccccc21 | 1% | 25 | 7 | -10%
CCOc1ccc(/C=N/NC(=O)c2ccc(Cn3cc([N+](=O)[O-])cn3)o2)cc1 | 0% | -8 | 10 | 2%
CCOc1ccc(C(=O)Nc2ccc(NC(=O)c3ccco3)c(Cl)c2)cc1Br | -2% | -81* | -12 | -4%
